SMILES strings stand for the structures. About 83,000 compounds went through this panel and 20% of them were active in at least one assay; those are over-represented in the sample as a whole.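 How to read the values: 0–100, growth inhibition (40 = 60% inhibited); 0, no net growth; -100 to 0, cell death (-40 = 40% of starting cells died; -100 = all dead).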 Values without a mark were called inactive. Active and inactive are the calls of the source. The calls were made as follows: active = growth percent below 10; inactive = the rest.

In PubChem BioAssay (NCI) one finds growth data, which are given here for nine compounds.

Test systems include SR leukemia; RPMI-8226 leukemia; OVCAR-8 ovarian; OVCAR-5 ovarian; OVCAR-4 ovarian; SK-OV-3 ovarian; IGROV1 ovarian; OVCAR-3 ovarian; HS 578T breast; NCI/ADR-RES ovarian; T-47D breast; BT-549 breast; MDA-MB-435 melanoma; SW-620 colon; MCF7 breast; HCT-116 colon; HCC-2998 colon; KM12 colon.
Common to all, as to test: NCI-60 one-dose screen, 48 h (100 = growth as untreated, 0 = no growth, -100 = all killed)
Common to all, as to details: 10 µM unless noted

Consider `O=c1[nH]c(-c2ccc(Cl)cc2)cn1-c1ccc(-n2cc(-c3ccc(Cl)cc3)[nH]c2=O)cc1`, for which the growth in the test on SR leukemia is 98%; in the test on RPMI-8226 leukemia, 123%; in the test on OVCAR-8 ovarian, 92%; in the test on OVCAR-5 ovarian, 104%; in the test with OVCAR-4 ovarian, 98.5%; in the test on SK-OV-3 ovarian, 97.5%. Also, the growth in the test on IGROV1 ovarian was 102%; in the test on OVCAR-3 ovarian, 109%; with HS 578T breast, 102%; in the test on NCI/ADR-RES ovarian it was 108%; in the test on T-47D breast it was 89.1%; in the test with BT-549 breast, 110%. For the same compound, the growth in the test on MDA-MB-435 melanoma was 98.8%; with SW-620 colon, 102%; in the test on MCF7 breast, 99.8%; in the test on HCT-116 colon, 101%; with HCC-2998 colon it was 106%; with KM12 colon, 106%.
Turning to `COc1cc2c(c(OC)c1OC)C(=O)N[C@@H]1[C@@H](O)[C@@H](O)[C@H](O)C[C@@H]21`, the growth is 95.6% with SR leukemia; 102% with RPMI-8226 leukemia; 97.3% in the test on OVCAR-8 ovarian; 106% in the test on OVCAR-5 ovarian; 107% in the test with OVCAR-4 ovarian; 99.9% in the test with SK-OV-3 ovarian. Also, the growth was 111% in the test on IGROV1 ovarian; 112% in the test on OVCAR-3 ovarian; 108% with HS 578T breast; 108% with NCI/ADR-RES ovarian; 100% with T-47D breast; 110% in the test with BT-549 breast. Also, the growth was 110% in the test with MDA-MB-435 melanoma; 109% in the test with SW-620 colon; 96.1% in the test with MCF7 breast; 98.9% in the test on HCT-116 colon; 101% in the test on HCC-2998 colon; 108% with KM12 colon.
Consider `CC(C(=O)O)n1c(O)c(C=Nc2cccnc2)sc1=S` (configuration not stated), for which the growth in the test with SR leukemia was 97.8%; in the test on RPMI-8226 leukemia, 83.6%; in the test with OVCAR-8 ovarian, 90.7%; in the test on OVCAR-5 ovarian, 98.9%; in the test on OVCAR-4 ovarian, 92.4%; in the test with SK-OV-3 ovarian it was 98.4%. Moreover, the growth in the test with IGROV1 ovarian was 84.2%; in the test on OVCAR-3 ovarian it was 105%; in the test with HS 578T breast, 74.9%; in the test on NCI/ADR-RES ovarian, 98.7%; in the test on T-47D breast, 81.2%; in the test with BT-549 breast, 89.2%. In addition, the growth with MDA-MB-435 melanoma is 100%; in the test with SW-620 colon, 102%; in the test with MCF7 breast it was 86.7%; with HCT-116 colon, 89.4%; in the test on HCC-2998 colon, 111%; with KM12 colon it was 98.7%.
For the compound `CCOC(=O)Nc1nc2ccc(SCC(C)C)cc2s1`, the growth with SR leukemia is 12.5%; in the test with RPMI-8226 leukemia, 32.3%; in the test on OVCAR-8 ovarian it was 49.1%; with OVCAR-5 ovarian, 50.2%; with OVCAR-4 ovarian, 95.3%; in the test with SK-OV-3 ovarian, 28.6%. In addition, the growth was 51.1% in the test with IGROV1 ovarian; -16.4% (active) with OVCAR-3 ovarian; 30.3% with HS 578T breast; 14.1% in the test with NCI/ADR-RES ovarian; 24.3% with T-47D breast; 47.1% in the test with BT-549 breast. The growth in the test on MDA-MB-435 melanoma is 104%; with SW-620 colon, 33.8%; with MCF7 breast, 20.6%; with HCT-116 colon, 31.4%; in the test with HCC-2998 colon, 75%; in the test with KM12 colon, 34.4%.
For the compound `CCOC(=O)C1=C(c2ccccc2)N=c2s/c(=C/c3ccc(Br)cc3)c(=O)n2C1c1ccc(O)cc1` (configuration not stated), the growth was 54.8% in the test on SR leukemia; 74.1% in the test on RPMI-8226 leukemia; 89.2% with OVCAR-8 ovarian; 105% with OVCAR-5 ovarian; 75.1% in the test with OVCAR-4 ovarian; 104% with SK-OV-3 ovarian. In addition, the growth in the test with IGROV1 ovarian is 93.1%; with OVCAR-3 ovarian, 86.1%; with HS 578T breast, 84.4%; with NCI/ADR-RES ovarian, 99.5%; with T-47D breast it was 69.7%; in the test on BT-549 breast, 95.3%. The growth in the test on MDA-MB-435 melanoma is 96%; in the test on SW-620 colon it was 94.6%; in the test with MCF7 breast, 77.1%; in the test with HCT-116 colon, 82.3%; in the test with HCC-2998 colon, 105%; in the test on KM12 colon, 84.4%.
Regarding `Nc1c(C(=O)O)cc(Cl)cc1[N+](=O)[O-]`, the growth with SR leukemia was 109%; in the test with RPMI-8226 leukemia, 104%; in the test with OVCAR-8 ovarian, 92.7%; in the test on OVCAR-5 ovarian it was 90.4%; in the test on OVCAR-4 ovarian it was 99.5%; with SK-OV-3 ovarian, 101%. Further, the growth is 100% in the test with IGROV1 ovarian; 105% in the test on OVCAR-3 ovarian; 101% with HS 578T breast; 97.8% with NCI/ADR-RES ovarian; 95.6% in the test on T-47D breast; 109% in the test on BT-549 breast. Moreover, the growth with MDA-MB-435 melanoma was 105%; with SW-620 colon, 99.5%; in the test on MCF7 breast, 95.2%; in the test with HCT-116 colon, 94.6%; with HCC-2998 colon, 95.1%; with KM12 colon, 105%.
For the compound `N#Cc1nc(-c2ccc(F)cc2)oc1S(=O)(=O)N1CCN(c2ccc(F)cc2)CC1`, the growth in the test on SR leukemia was 6.45% (active); in the test on RPMI-8226 leukemia, 46.5%; with OVCAR-8 ovarian, 71.4%; in the test with OVCAR-5 ovarian it was 111%; with OVCAR-4 ovarian, 105%; in the test with SK-OV-3 ovarian, 118%. The growth with IGROV1 ovarian was 76%; in the test on OVCAR-3 ovarian, 91%; in the test on HS 578T breast, 107%; in the test on NCI/ADR-RES ovarian, 94.7%; with T-47D breast it was 85.8%; with BT-549 breast it was 103%. Further, the growth was 86.8% with MDA-MB-435 melanoma; 19% with SW-620 colon; 40.9% in the test on MCF7 breast; 46.7% in the test on HCT-116 colon; 109% in the test on HCC-2998 colon; 102% in the test on KM12 colon.
Consider `CN1CCN(c2ccc3c(c2)nc(NNC(=O)c2cnccn2)c2cccn23)CC1`, for which the growth with SR leukemia was 15%; in the test with RPMI-8226 leukemia, 45.3%; in the test with OVCAR-8 ovarian, 20.9%; in the test on OVCAR-5 ovarian it was 49.3%; in the test on OVCAR-4 ovarian, 25%; in the test with SK-OV-3 ovarian, 32.5%. Further, the growth in the test on IGROV1 ovarian is 15.6%; in the test on OVCAR-3 ovarian, 13.9%; in the test with HS 578T breast, 75.4%; in the test on NCI/ADR-RES ovarian, 16.9%; in the test on T-47D breast it was 37.9%; in the test with BT-549 breast it was 41.2%. The growth in the test with MDA-MB-435 melanoma is 32.6%; with SW-620 colon, 34.1%; in the test with MCF7 breast, 13.8%; with HCT-116 colon it was 23.1%; with HCC-2998 colon, 47.8%; in the test on KM12 colon, 19.3%.
With `Cn1cc(-c2csc(-c3cn(C)c4ccc(Br)cc34)n2)c2cnccc21`, the growth was -29.6% (active) in the test on SR leukemia; -37.3% (active) with RPMI-8226 leukemia; -49.4% (active) in the test with OVCAR-8 ovarian; -67.3% (active) in the test with OVCAR-5 ovarian; -50.9% (active) in the test with OVCAR-4 ovarian; 96.5% with SK-OV-3 ovarian. Also, the growth is -91.5% (active) in the test on IGROV1 ovarian; -92.9% (active) in the test with OVCAR-3 ovarian; -40% (active) with HS 578T breast; -69.5% (active) in the test on NCI/ADR-RES ovarian; -47.3% (active) in the test with T-47D breast; 86.2% in the test on BT-549 breast. Also, the growth in the test on MDA-MB-435 melanoma is -87.6% (active); in the test on SW-620 colon, -70% (active); in the test with MCF7 breast, -74.7% (active); with HCT-116 colon it was -89.8% (active); in the test with HCC-2998 colon it was -84.3% (active); with KM12 colon it was -87.4% (active).
